# Test results as given in PubChem BioAssay (NCATS).
# Results filed as inconclusive are left out. Active and inactive are the calls of the source. Calls come from the whole dose curve; as a rule, active = well fitted curve in the direction sought with a large enough effect; inconclusive = small, poorly fitted or top-dose-only effect, or another doubt; inactive = no such curve, though single readings can be large; an effect the other way counts as inactive or inconclusive.
# Biological target: Metallo-beta-lactamase type 2 (Klebsiella pneumoniae) (UniProt C7C422)
# Sequence (C7C422 whole entry, looked up): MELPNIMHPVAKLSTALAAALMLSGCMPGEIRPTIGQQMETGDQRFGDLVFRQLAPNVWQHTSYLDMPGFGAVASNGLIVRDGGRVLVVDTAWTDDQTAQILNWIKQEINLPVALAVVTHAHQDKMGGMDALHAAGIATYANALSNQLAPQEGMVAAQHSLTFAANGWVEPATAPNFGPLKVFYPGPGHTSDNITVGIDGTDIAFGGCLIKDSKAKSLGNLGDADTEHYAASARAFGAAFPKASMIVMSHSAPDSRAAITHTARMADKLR
# Experiment: qHTS to identify inhibitors of the New Delhi Metallo-beta-lactamase (NDM): assay validation screen against the NCATS LOPAC Collection (AID 1794843); note: potency is the fitted concentration of half-maximal effect
# Details: NDM-1 enzyme, nitrocefin hydrolysis, absorbance 485 nm; series mostly up to 38.4 µM; activity change, negative = inhibition: at the top concentration
# Summary of the method: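 Absorbance at 485 nm from nitrocefin turnover (50 uM solution added), read at plateau, gives the read-out. Compounds in DMSO were incubated first with 2 nM final NDM-1 in pH 7.0 HEPES buffer containing 1 uM ZnSO4 and 0.01% Tween20.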
# % is set by controls: 0 for no effect and ±100 for the full control effect.
SMILES,"activity change, negative = inhibition",Potency
N#C/C(=C\c1ccc(O)c(O)c1)C(=O)c1ccc(O)c(O)c1,3.12% (inactive),
Nc1nc2ccc(Cl)cc2n2c(-c3ccccc3)nnc12,-1.49% (inactive),
O=C1NC(=O)c2c1c(-c1ccccc1)cc1[nH]c3ccc(O)cc3c21,4.56% (inactive),
CN(C)CCC(c1ccc(Cl)cc1)c1ccccn1 (stereo unspecified),-0.0151% (inactive),
Cc1ccc(S(=O)(=O)/C=C/C#N)cc1,-3.61% (inactive),
CCCCC#Cc1nc(NC)c2ncn([C@@H]3O[C@H](CO)[C@@H](O)[C@H]3O)c2n1,-3.56% (inactive),
CCCN(CC1CC1)c1nc(C)nc(Nc2c(Cl)cc(Cl)cc2Cl)c1Cl,6.03% (inactive),
C[N+](C)(C)CCOP(=O)(O)OP(=O)([O-])OC[C@H]1O[C@@H](n2ccc(N)nc2=O)[C@H](O)[C@@H]1O,-0.471% (inactive),
COc1cc2c(CCNC(C)=O)c[nH]c2cc1Cl,5.01% (inactive),
OC[C@H]1O[C@@H](n2cnc3c(NC4CCCCC4)ncnc32)[C@H](O)[C@@H]1O,10.7% (inactive),
CC(=O)N[C@H](C(=O)O)C(C)(C)SN=O,-5.16% (inactive),
Cn1cc(C2=C(c3ccc(Cl)cc3Cl)C(=O)NC2=O)c2ccccc21,-6.58% (inactive),
Cn1c(=O)c2[nH]c(-c3ccccc3)nc2n(C)c1=O,-0.841% (inactive),
COc1cccc(OC)c1OCCNCC1COc2ccccc2O1 (stereo unspecified),3.86% (inactive),
CO[C@H]1O[C@@H]2O[C@]3(C)CC[C@@H]4[C@@H](C)CC[C@H]([C@H]1C)[C@]24OO3,3.48% (inactive),
N#C/C(=C\c1ccc(-c2cc(Cl)ccc2Cl)o1)C(=O)Nc1cccc2ncccc12,1.08% (inactive),
Cn1c(=O)c(-c2c(Cl)cccc2Cl)cc2cnc(Nc3ccc(N4CCOCC4)cc3)nc21,-8.4% (inactive),
CCC(CO)Nc1nc(NCc2ccccc2)c2ncn(C(C)C)c2n1 (stereo unspecified),2.92% (inactive),
S=C(S)OC1CC2CC1C1CCCC21 (stereo unspecified),-0.91% (inactive),

SMILES,"activity change, negative = inhibition",Potency
O=C(O)CC1CCCc2ccccc2C1O (stereo unspecified),1.48% (inactive),
O=[N+]([O-])c1ccc2c(c1)S(=O)(=O)C=C2,-3.08% (inactive),
C#C[C@]1(O)CC[C@H]2[C@@H]3CCC4=Cc5oncc5CC4(C)[C@H]3CCC21C (stereo partly specified),-0.462% (inactive),
Nc1nc(Cl)nc2c1ncn2[C@@H]1O[C@H](CO)[C@@H](O)[C@H]1O,-7.12% (inactive),
CN1CCc2ccccc2Cc2[nH]c3ccccc3c2CC1,0.888% (inactive),
COc1ccc(/C=C/c2nc(NCCCN(C)C)c3ccccc3n2)cc1,0.792% (inactive),
S=c1[nH]c(-c2ccccc2)cn1-c1ccccc1,-10.2% (inactive),
c1cnc2c(c1)ccc1cccnc12,,20 µM (active)
CC(C)(NS(=O)(=O)c1ccc(Oc2ccc(F)cc2)cc1)C(=O)NO,-2.66% (inactive),
O=S(=O)(c1cccc2c(I)cccc12)N1CCCNCC1,-6.29% (inactive),
O=C(O)c1cc([N+](=O)[O-])ccc1NCCCc1ccccc1,-4.45% (inactive),
CC[C@H]1OC(=O)[C@H](C)[C@@H](O[C@H]2C[C@@](C)(OC)[C@@H](O)[C@H](C)O2)[C@H](C)[C@@H](O[C@@H]2O[C@H](C)C[C@H](NC)[C@H]2O)[C@](C)(O)C[C@@H](C)CN(C)[C@H](C)[C@@H](O)[C@]1(C)O,6.79% (inactive),
NC(CCCP(=O)(O)O)C(=O)O (stereo unspecified),-3.51% (inactive),
NC[C@@H]1O[C@H](C23CC4CC(CC(C4)C2)C3)Cc2c1ccc(O)c2O,1.02% (inactive),
O=c1[nH]c2cc([N+](=O)[O-])c([N+](=O)[O-])cc2[nH]c1=O,8.09% (inactive),
CC(C)Cc1ccc([C@H](C)C(=O)O)cc1,10.3% (inactive),
CCCCCCCC/C=C\CCCCCCCC(=O)NCCO,1.58% (inactive),
CC[C@H]1OC(=O)[C@H](C)C(O[C@H]2C[C@@](C)(OC)[C@@H](O)[C@H](C)O2)[C@H](C)[C@@H](OC2O[C@H](C)C[C@H](N(C)C)[C@H]2O)[C@](C)(O)C[C@@H](C)CN(C)[C@H](C)[C@@H](O)[C@]1(C)O (stereo partly specified),7.47% (inactive),
CN[C@H](CC(C)C)C(=O)N[C@H]1C(=O)N[C@@H](CC(N)=O)C(=O)N[C@H]2C(=O)N[C@H]3C(=O)N[C@H](C(=O)N[C@H](C(=O)O)c4cc(O)cc(O)c4-c4cc3ccc4O)[C@H](O)c3ccc(c(Cl)c3)Oc3cc2cc(c3O[C@@H]2O[C@H](CO)[C@@H](O)[C@H](O)[C@H]2O[C@H]2C[C@](C)(N)[C@H](O)[C@H](C)O2)Oc2ccc(cc2Cl)[C@H]1O,1.1% (inactive),

# Biological target: Glutathione peroxidase 1 (Homo sapiens) (UniProt P07203)
# Sequence (P07203 whole entry, looked up): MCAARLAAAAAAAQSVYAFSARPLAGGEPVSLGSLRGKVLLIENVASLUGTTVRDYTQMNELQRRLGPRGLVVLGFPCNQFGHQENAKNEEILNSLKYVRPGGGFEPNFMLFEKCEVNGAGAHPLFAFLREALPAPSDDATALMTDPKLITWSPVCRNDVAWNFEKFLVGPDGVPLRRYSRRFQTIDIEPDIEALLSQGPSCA
# Experiment: Primary qHTS Assay for Inhibitors of Recombinant Selenoprotein Glutathione Peroxidase 1 (GPX1) (AID 1845191); note: nearly all actives have a fitted effect of over 65% in size
# Details: recombinant GPX1, GR-coupled NADPH fluorescence, 15 min; series mostly up to 48.8 µM; activity, negative = inhibition: at the top concentration
# Summary of the method: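 GR-coupled readout: NADPH consumption tracked by fluorescence, ex 340/em 450 nm, at t=0 and after 15 min at RT. Final mix 10 nM GPX1, 1 mM GSH, 0.5 mM CHP, 0.5 mM NADPH, 100 nM GR, 0.01% BSA, following 30 min enzyme–compound preincubation.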
SMILES,outcome,"activity, negative = inhibition",Potency
N#C/C(=C\c1ccc(O)c(O)c1)C(=O)c1ccc(O)c(O)c1,inactive,,
Nc1nc2ccc(Cl)cc2n2c(-c3ccccc3)nnc12,,-11.4% (inactive),
O=C1NC(=O)c2c1c(-c1ccccc1)cc1[nH]c3ccc(O)cc3c21,,-34.7% (inactive),
CN(C)CCC(c1ccc(Cl)cc1)c1ccccn1 (stereo unspecified),,-19% (inactive),
Cc1ccc(S(=O)(=O)/C=C/C#N)cc1,,,inactive
CCCCC#Cc1nc(NC)c2ncn([C@@H]3O[C@H](CO)[C@@H](O)[C@H]3O)c2n1,,3.96% (inactive),
CCCN(CC1CC1)c1nc(C)nc(Nc2c(Cl)cc(Cl)cc2Cl)c1Cl,,-24.8% (inactive),
C[N+](C)(C)CCOP(=O)(O)OP(=O)([O-])OC[C@H]1O[C@@H](n2ccc(N)nc2=O)[C@H](O)[C@@H]1O,,-5.98% (inactive),
COc1cc2c(CCNC(C)=O)c[nH]c2cc1Cl,,-18.2% (inactive),
OC[C@H]1O[C@@H](n2cnc3c(NC4CCCCC4)ncnc32)[C@H](O)[C@@H]1O,,-5.03% (inactive),
CC(=O)N[C@H](C(=O)O)C(C)(C)SN=O,inactive,,
Cn1cc(C2=C(c3ccc(Cl)cc3Cl)C(=O)NC2=O)c2ccccc21,,,inactive
Cn1c(=O)c2[nH]c(-c3ccccc3)nc2n(C)c1=O,inactive,,
COc1cccc(OC)c1OCCNCC1COc2ccccc2O1 (stereo unspecified),,-22.4% (inactive),
CO[C@H]1O[C@@H]2O[C@]3(C)CC[C@@H]4[C@@H](C)CC[C@H]([C@H]1C)[C@]24OO3,inactive,,
N#C/C(=C\c1ccc(-c2cc(Cl)ccc2Cl)o1)C(=O)Nc1cccc2ncccc12,inactive,,
Cn1c(=O)c(-c2c(Cl)cccc2Cl)cc2cnc(Nc3ccc(N4CCOCC4)cc3)nc21,,-28% (inactive),
CCC(CO)Nc1nc(NCc2ccccc2)c2ncn(C(C)C)c2n1 (stereo unspecified),,-11.8% (inactive),
S=C(S)OC1CC2CC1C1CCCC21 (stereo unspecified),,-15.2% (inactive),

SMILES,outcome,"activity, negative = inhibition",Potency
O=C(O)CC1CCCc2ccccc2C1O (stereo unspecified),,-12.8% (inactive),
O=[N+]([O-])c1ccc2c(c1)S(=O)(=O)C=C2,,-18.6% (inactive),
C#C[C@]1(O)CC[C@H]2[C@@H]3CCC4=Cc5oncc5CC4(C)[C@H]3CCC21C (stereo partly specified),,-7.73% (inactive),
Nc1nc(Cl)nc2c1ncn2[C@@H]1O[C@H](CO)[C@@H](O)[C@H]1O,inactive,,
CN1CCc2ccccc2Cc2[nH]c3ccccc3c2CC1,,2.16% (inactive),
COc1ccc(/C=C/c2nc(NCCCN(C)C)c3ccccc3n2)cc1,inactive,,
S=c1[nH]c(-c2ccccc2)cn1-c1ccccc1,inactive,,
c1cnc2c(c1)ccc1cccnc12,,-25.2% (inactive),
CC(C)(NS(=O)(=O)c1ccc(Oc2ccc(F)cc2)cc1)C(=O)NO,inactive,,
O=S(=O)(c1cccc2c(I)cccc12)N1CCCNCC1,,,inactive
O=C(O)c1cc([N+](=O)[O-])ccc1NCCCc1ccccc1,inactive,,
CC[C@H]1OC(=O)[C@H](C)[C@@H](O[C@H]2C[C@@](C)(OC)[C@@H](O)[C@H](C)O2)[C@H](C)[C@@H](O[C@@H]2O[C@H](C)C[C@H](NC)[C@H]2O)[C@](C)(O)C[C@@H](C)CN(C)[C@H](C)[C@@H](O)[C@]1(C)O,inactive,,
NC(CCCP(=O)(O)O)C(=O)O (stereo unspecified),,-19.6% (inactive),
NC[C@@H]1O[C@H](C23CC4CC(CC(C4)C2)C3)Cc2c1ccc(O)c2O,,2.69% (inactive),
O=c1[nH]c2cc([N+](=O)[O-])c([N+](=O)[O-])cc2[nH]c1=O,,-32.4% (inactive),
CC(C)Cc1ccc([C@H](C)C(=O)O)cc1,,-26.5% (inactive),
CCCCCCCC/C=C\CCCCCCCC(=O)NCCO,inactive,,
CC[C@H]1OC(=O)[C@H](C)C(O[C@H]2C[C@@](C)(OC)[C@@H](O)[C@H](C)O2)[C@H](C)[C@@H](OC2O[C@H](C)C[C@H](N(C)C)[C@H]2O)[C@](C)(O)C[C@@H](C)CN(C)[C@H](C)[C@@H](O)[C@]1(C)O (stereo partly specified),,0.714% (inactive),
CN[C@H](CC(C)C)C(=O)N[C@H]1C(=O)N[C@@H](CC(N)=O)C(=O)N[C@H]2C(=O)N[C@H]3C(=O)N[C@H](C(=O)N[C@H](C(=O)O)c4cc(O)cc(O)c4-c4cc3ccc4O)[C@H](O)c3ccc(c(Cl)c3)Oc3cc2cc(c3O[C@@H]2O[C@H](CO)[C@@H](O)[C@H](O)[C@H]2O[C@H]2C[C@](C)(N)[C@H](O)[C@H](C)O2)Oc2ccc(cc2Cl)[C@H]1O,,,inactive
